Each structure is given as a SMILES string. The source made the active and inactive calls. The calls were made as follows: active = hit-call score of the fitted dose curve at least 0.9, where 1 is the maximum; inactive = score below 0.9.

Assay [1] is described as follows: BSK_LPS_PGE2: BioMAP Diversity Plus: LPS Assay for Prostaglandin E2 (PGE2) Biomarker Activity (AID 2283082).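 As to AC50: secreted prostaglandin E2 measured by ELISA in LPS-stimulated co-culture.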 To be noted: primary human HUVEC with PBMC; actives raise or lower the signal. Put shortly:
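Compounds were added to the LPS co-culture of endothelium and PBMC, and PGE2 was measured by ELISA after 24 h. Responses in either direction were fitted with DMSO as baseline.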

Read-out in assay [2]: Macrophage colony-stimulating factor (MCSF), CSF1 (gene 1435)
In words: BSK_LPS_MCSF: BioMAP Diversity Plus: LPS Assay for Macrophage colony-stimulating factor (MCSF) Biomarker Activity (AID 2283083). The conditions noted are these: primary human HUVEC with PBMC; actives raise or lower the signal. Put shortly: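 Bidirectional fitting against DMSO was applied to M-CSF levels read by ELISA at 24 h post-dose. The system pairs human umbilical vein endothelium with peripheral blood mononuclear cells; parallel SRB staining tracked cytotoxicity.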

Read-out in assay [3]: Tissue Factor, F3 (gene 2152)
Briefly: BSK_LPS_TissueFactor: BioMAP Diversity Plus: LPS Assay for Tissue Factor Biomarker Activity (AID 2283084). To be noted: primary human HUVEC with PBMC; actives raise or lower the signal. Put shortly: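 Compound was added to an endothelial cell/PBMC co-culture, and after 24 h tissue factor (CD142) was read by ELISA. Gain or loss of signal was fitted against a DMSO baseline, and parallel SRB staining (560 nm) tracked overt cytotoxicity.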

Read-out in assay [4]: Tumor necrosis factor (Homo sapiens) (UniProt P01375)
Briefly: BSK_LPS_TNFa: BioMAP Diversity Plus: LPS Assay for Tumour Necrosis Factor alpha (TNFa) Biomarker Activity (AID 2283085). The conditions noted are these: primary human HUVEC with PBMC; actives raise or lower the signal. Put shortly:
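Cells (umbilical vein endothelium plus peripheral blood mononuclear cells) were dosed with chemical, incubated 24 h, then TNFa was quantified by ELISA; values derive from bidirectional fitting with DMSO as baseline.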

Read-out in assay [5]: Vascular cell adhesion molecule 1 (VCAM1), VCAM1 (gene 7412)
Briefly: BSK_LPS_VCAM1: BioMAP Diversity Plus: LPS Assay for Vascular cell adhesion molecule 1 (VCAM1) Biomarker Activity (AID 2283086). The conditions noted are these: primary human HUVEC with PBMC; actives raise or lower the signal. The gist of the method:
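Cells are dosed in an LPS-stimulated endothelial/mononuclear co-culture and, after 24 h, VCAM-1 is quantified by ELISA. Activity in either direction is fitted relative to the DMSO negative control.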

Read-out in the next assay: CD38, CD38 (gene 952)
Briefly: BSK_SAg_CD38: BioMAP Diversity Plus: SAg Assay for CD38 Biomarker Activity (AID 2283087). To be noted: primary human HUVEC with PBMC; actives raise or lower the signal. The gist of the method:
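CD38 quantified by ELISA (fluorescence) in a superantigen-activated endothelial cell–PBMC co-culture at 24 h post-dose. Activity fitted in both directions relative to DMSO; parallel SRB and Alamar Blue cytotoxicity read-outs.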

Read-out in a further assay: CD40, CD40 (gene 958)
Briefly: BSK_SAg_CD40: BioMAP Diversity Plus: SAg Assay for CD40 Biomarker Activity (AID 2283088). The conditions noted are these: primary human HUVEC with PBMC; actives raise or lower the signal. Put shortly: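 CD40 is measured by fluorescence ELISA in an endothelial/PBMC primary human co-culture at 24 h post-dose. Fitting is bidirectional, DMSO baseline. Parallel SRB staining (560 nm) flags cytotoxicity.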

Read-out in the next assay: CD69, CD69 (gene 969)
In words: BSK_SAg_CD69: BioMAP Diversity Plus: SAg Assay for CD69 Biomarker Activity (AID 2283089).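 As to AC50: cell surface CD69 protein quantified by ELISA with fluorescence detection.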 The conditions noted are these: primary human HUVEC with PBMC; actives raise or lower the signal. Put shortly: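 Primary human vascular co-culture (umbilical vein endothelium with peripheral blood mononuclear cells) exposed to test chemical for 24 h. CD69 levels quantified by fluorescence ELISA; DMSO served as negative control for bidirectional fitting.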

Read-out in assay [6]: Monocyte Chemoattractant Protein-1 (MCP1), CCL2 (gene 6347)
Briefly: BSK_SAg_MCP1: BioMAP Diversity Plus: SAg Assay for Monocyte Chemoattractant Protein-1 (MCP1) Biomarker Activity (AID 2283090). To be noted: primary human HUVEC with PBMC; actives raise or lower the signal. Put shortly:
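Values derive from bidirectional fitting of ELISA-measured MCP1 against DMSO controls. Readings were taken 24 h after dosing human vascular endothelial cells co-cultured with peripheral blood mononuclear cells under superantigen stimulation.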

Read-out in assay [7]: E-selectin (Homo sapiens) (UniProt P16581)
In words: BSK_SAg_Eselectin: BioMAP Diversity Plus: SAg Assay for Eselectin Biomarker Activity (AID 2283091). To be noted: primary human HUVEC with PBMC; actives raise or lower the signal. Put shortly: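 Cell-surface E-selectin is read by ELISA at 24 h in the SAg co-culture of HUVEC and PBMC. Curves are fitted in both directions relative to DMSO. Parallel SRB total-protein staining tracks overt toxicity.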

Read-out in assay [8]: Monokine induced gamma interferon (MIG), CXCL9 (gene 4283)
Briefly: BSK_SAg_MIG: BioMAP Diversity Plus: SAg Assay for Monokine induced gamma interferon (MIG) Biomarker Activity (AID 2283092). The conditions noted are these: primary human HUVEC with PBMC; actives raise or lower the signal. Put shortly:
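Endothelial cells and PBMC were co-cultured, exposed to test chemicals, and sampled 24 h later. MIG was measured by ELISA, and responses were fitted in both directions relative to DMSO.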

Assay [9] can be described thus: BSK_SAg_PBMCCytotoxicity: PBMC Cytotoxicity Assessment in the BioMAP Diversity Plus: SAg Assay (AID 2283093).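 Also: PBMC viability measured as Alamar Blue reduction fluorescence at 546/580 nm; fitted both ways against DMSO so a hit may be loss or gain of signal.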 The conditions noted are these: primary human HUVEC with PBMC. Put shortly:
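Alamar Blue reduction (6 h, ex/em 546/580 nm) read after 90 h culture of PBMC pre-dosed 1 h then stimulated with SEB plus TSST-1, 20 ng/mL each. Gain or loss of signal fitted relative to DMSO.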

Read-out in assay [10]: Interleukin-8 (IL8), CXCL8 (gene 3576)
In words: BSK_SAg_IL8: BioMAP Diversity Plus: SAg Assay for Interleukin-8 (IL8) Biomarker Activity (AID 2283094). The conditions noted are these: primary human HUVEC with PBMC; actives raise or lower the signal. Put shortly: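 Chemicals were dosed onto a human endothelial–PBMC co-culture, and IL-8 was quantified by ELISA after 24 h. Both increases and decreases were fitted relative to DMSO.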

A short description of assay [11]: BSK_SAg_Proliferation: Cell Proliferation Assessment in the BioMAP Diversity Plus: SAg Assay (AID 2283095).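 Also: relative cell number as total protein by SRB absorbance in sub-confluent culture.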 The conditions noted are these: primary human HUVEC with PBMC. The gist of the method: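 Absorbance of sulforhodamine B at 560 nm reports total protein in a human vascular endothelial/PBMC co-culture after 96 h chemical exposure. Gain or loss of signal is fitted in both directions against DMSO.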

Assay [12] can be described thus: BSK_SAg_SRB: Viability Assessment in the BioMAP Diversity Plus: SAg Assay (AID 2283096).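 Also: cells read one day after compound addition; hits may be either gain or loss of signal compared with DMSO.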 To be noted: primary human HUVEC with PBMC. The gist of the method:
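SRB absorbance at 560 nm served as the viability read-out. Cells (HUVEC plus peripheral blood mononuclear cells) were TCA-fixed and stained 24 h post-dosing; activity fitted in both directions against DMSO controls.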

E-selectin (Homo sapiens), sequence (P16581 whole entry, looked up): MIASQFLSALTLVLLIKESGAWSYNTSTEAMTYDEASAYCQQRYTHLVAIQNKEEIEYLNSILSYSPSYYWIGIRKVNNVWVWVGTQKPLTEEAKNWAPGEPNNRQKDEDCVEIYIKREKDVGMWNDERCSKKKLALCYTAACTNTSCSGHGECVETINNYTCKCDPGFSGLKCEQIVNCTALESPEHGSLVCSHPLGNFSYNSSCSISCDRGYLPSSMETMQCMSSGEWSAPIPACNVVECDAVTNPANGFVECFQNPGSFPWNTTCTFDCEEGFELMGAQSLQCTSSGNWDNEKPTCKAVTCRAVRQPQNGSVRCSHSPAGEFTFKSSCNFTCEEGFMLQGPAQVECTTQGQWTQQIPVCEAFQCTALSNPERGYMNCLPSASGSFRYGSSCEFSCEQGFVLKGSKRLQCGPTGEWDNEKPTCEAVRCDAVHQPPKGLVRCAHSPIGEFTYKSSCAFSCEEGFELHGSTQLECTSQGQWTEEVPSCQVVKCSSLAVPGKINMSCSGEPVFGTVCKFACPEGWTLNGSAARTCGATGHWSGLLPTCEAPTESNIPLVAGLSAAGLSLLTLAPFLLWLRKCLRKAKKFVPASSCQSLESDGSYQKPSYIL
Tumor necrosis factor (Homo sapiens), sequence (P01375 whole entry, looked up): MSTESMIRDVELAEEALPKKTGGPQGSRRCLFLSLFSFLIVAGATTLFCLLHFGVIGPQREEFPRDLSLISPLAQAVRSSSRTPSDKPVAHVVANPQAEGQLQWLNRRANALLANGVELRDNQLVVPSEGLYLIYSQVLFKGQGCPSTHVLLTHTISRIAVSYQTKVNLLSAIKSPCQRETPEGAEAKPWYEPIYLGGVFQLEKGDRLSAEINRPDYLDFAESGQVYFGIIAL

For `CCCCC(CC)COC(=O)c1ccc(C(=O)OCC(CC)CCCC)c(C(=O)OCC(CC)CCCC)c1` (centres undefined), the outcome was “inactive” in assay [1]; “inactive” in assay [2]; “inactive” in assay [3]; “inactive” in assay [4]; “inactive” in [5]; “inactive” in the assay with CD38, CD38 (gene 952). The outcome with CD40, CD40 (gene 958) is “inactive”; with CD69, CD69 (gene 969), “inactive”; in assay [6], “inactive”; in assay [7], “inactive”; in assay [8], “inactive”; in assay [9], “inactive”. For the same molecule, the result in assay [10], in assay [11] and in assay [12] was inactive.
As a reminder, the AC50 is the concentration giving half of the maximal activity seen. In the case of `Nc1ccc(Cl)cc1N`, the AC50 in assay [1] was 10 µM (active); in assay [2], 2.96 µM (active); in assay [5], 3.62 µM (active); in the assay with CD38, CD38 (gene 952), 6.44 µM (active); with CD69, CD69 (gene 969) it was 3.65 µM (active); in [6], 3.7 µM (active). For the same molecule, in [7], the AC50 is 8.35 µM (active). The outcome in assay [3] was “inactive”; in [4], “inactive”; with CD40, CD40 (gene 958), “inactive”; in [8], “inactive”; in assay [9], “inactive”; in assay [10], “inactive”. Moreover, the outcome in assay [11] and in assay [12] was inactive.
In the case of `Clc1ccc(Cl)c(Cl)c1`, the outcome in [1] is “inactive”; in [2] it was “inactive”; in assay [3], “inactive”; in assay [5], “inactive”; with CD38, CD38 (gene 952) it was “inactive”; with CD40, CD40 (gene 958), “inactive”. The outcome in the assay with CD69, CD69 (gene 969) is “inactive”; in assay [6], “inactive”; in assay [7] it was “inactive”; in assay [8], “inactive”; in [9] it was “inactive”; in assay [10] it was “inactive”. Moreover, the result in [11] and in [12] was inactive.
On to `c1ccc2c(c1)oc1ccccc12`, for which the outcome in [1] is “inactive”; in assay [2] it was “inactive”; in assay [3], “inactive”; in assay [4] it was “inactive”; in assay [5], “inactive”; in the assay with CD38, CD38 (gene 952), “inactive”. Besides, the outcome in the assay with CD40, CD40 (gene 958) was “inactive”; with CD69, CD69 (gene 969) it was “inactive”; in assay [6], “inactive”; in assay [7], “inactive”; in assay [8] it was “inactive”; in [9], “inactive”. Also, the outcome in assay [10], in [11] and in assay [12] was inactive.

Source of the values: PubChem BioAssay (EPA / NIEHS).
